Drawing on PubChem BioAssay (EPA / NIEHS), this text covers outcome and AC50 for twelve molecules.

Molecules are shown by their SMILES. Several values for one entry are separate records, joined by “and”; a condition that tells them apart may be missing. Identical values can stand only once. Inconclusive results are not listed. Activity calls are given as the source filed them. How the source made its calls, unless noted: active means hit-call score of the fitted dose curve at least 0.9, where 1 is the maximum; inconclusive means response in the unintended direction; inactive means score below 0.9.

For orientation: AC50 means the midpoint of the concentration-response curve, whichever way the signal moves.

Assay [1] concerns Thyroperoxidase (TPO), gene 54314. As to the kind of experiment: CCTE_Simmons_AUR_rTPO: CCTE's Amplex UltraRed Assay for Thyroperoxidase (TPO) Inhibition, Simmons Lab (AID 2283662).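 On AC50: potency for loss of signal meaning inhibition of peroxidase activity.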 Put shortly:
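Rat thyroid microsomal TPO + 25 uM AUR in 200 mM K phosphate; cpd 5 nM–87.5 uM [final], 8 conc, 0.5% DMSO; 300 uM H2O2 starts rxn; 37C dark 30 min; endpoint FI 544/590 nm; n=3.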

Assay [2] is described as follows: CCTE_Simmons_CellTiterGLO_HEK293T: Viability Assessment in CCTE's Assays for Thyroperoxidase (TPO) Inhibition, Simmons Lab (AID 2283665).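 On AC50: cells exposed to compound for 24 h before readout; actives reduce ATP signal below DMSO vehicle meaning cytotoxicity.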 A digest of the protocol:
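Cells were seeded overnight, then exposed to an eight-point series up to 87.5 uM final for 24 hours. CellTiter-Glo reagent was added and luminescence read after 20 min, giving ATP-based viability versus DMSO.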
A general note: ATP-based viability assays read luminescence as a measure of living cells.

A short description of assay [3]: Tanguay_ZF_120hpf_JAW_legacy: (Legacy) Oregon State University Tanguay Lab 120 Hour Post-fertilization zebrafish Assay for Jaw Malformation (AID 2283638).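 On AC50: active means more embryos with jaw malformation than DMSO controls.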 A digest of the protocol:
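Static waterborne exposure of dechorionated wild-type (Tropical 5D) zebrafish from 6 to 120 hpf at 28C, 0.64% DMSO vehicle; 5uM trimethyltin chloride served as positive control. Jaw morphology recorded as binary at 120 hpf.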

Assay [4] is described as follows: Tanguay_ZF_120hpf_OTIC_legacy: (Legacy) Oregon State University Tanguay Lab 120 Hour Post-fertilization zebrafish Assay for Otic Vesicle Malformation (AID 2283639). Put shortly: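 Statically exposed wild-type 5D zebrafish embryos, kept sealed and dark at 28C through 120 hours post fertilization, were examined by brightfield microscopy for otic vesicle defects. Responses were recorded as present or absent and analysed relative to DMSO.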

Assay [5] can be described thus: Tanguay_ZF_120hpf_PE_legacy: (Legacy) Oregon State University Tanguay Lab 120 Hour Post-fertilization zebrafish Assay for Pericardial Edema (AID 2283640).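 On AC50: potency for increased incidence of pericardial edema versus DMSO baseline.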 Put shortly: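 Read-out is the presence or absence of pericardial edema at 120 hpf under brightfield, with gain of signal fitted against DMSO controls. Larvae (5D wild-type) were statically exposed at 28C with 0.64% final DMSO.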

Assay [6] can be described thus: Tanguay_ZF_120hpf_BRAI_legacy: (Legacy) Oregon State University Tanguay Lab 120 Hour Post-fertilization zebrafish Assay for Brain Malformation (AID 2283641). Put shortly:
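Brain malformation in Tropical 5D zebrafish was recorded as a binary endpoint after static compound exposure from early development to 120 hpf at 28C. Activity was analysed against DMSO as negative control.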

A short description of assay [7]: Tanguay_ZF_120hpf_SOMI_legacy: (Legacy) Oregon State University Tanguay Lab 120 Hour Post-fertilization zebrafish Assay for Somite Malformation (AID 2283647). Put shortly:
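5D WT zebrafish; chorion removed 4 hpf; 1 embryo/well from 6 hpf; static exposure to 120 hpf, 28C, 0.64% DMSO final. Endpoint: somite malformation, binary, brightfield. Mortality excluded.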

Assay [8] in a line: Tanguay_ZF_120hpf_PFIN_legacy: (Legacy) Oregon State University Tanguay Lab 120 Hour Post-fertilization zebrafish Assay for Pectoral Fin Malformation (AID 2283648).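 Further: each larva judged yes or no for fin defect by brightfield with dead larvae skipped.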 Put shortly:
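Pectoral fin malformation was recorded as a binary endpoint at 120 hpf in wild-type Tropical 5D larvae, which had been dechorionated and exposed statically from 6 hpf at 28C in 0.64% DMSO. Dead embryos were excluded.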

Assay [9] in a line: Tanguay_ZF_120hpf_CFIN_legacy: (Legacy) Oregon State University Tanguay Lab 120 Hour Post-fertilization zebrafish Assay for Caudal Fin Malformation (AID 2283649). Put shortly:
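Embryos were collected from Tropical 5D wild-type adults and dechorionated at 4 hpf. At 6 hpf each was exposed, one per well, at 0.64% DMSO and 28C. At 120 hpf fin morphology was scored; dead embryos were excluded.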

The nature of assay [10]: Tanguay_ZF_120hpf_PIG_legacy: (Legacy) Oregon State University Tanguay Lab 120 Hour Post-fertilization zebrafish Assay for Pigmentation Malformation (AID 2283650). Put shortly: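 Pigment malformation recorded as a binary call at 120 hpf in zebrafish (Tropical 5D) exposed singly from 6 hpf after pronase dechorionation. Static, sealed, 28C exposure, 0.64% DMSO; mortality excludes scoring; positive-direction fit against DMSO.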

Assay [11] in a line: Tanguay_ZF_120hpf_CIRC_legacy: (Legacy) Oregon State University Tanguay Lab 120 Hour Post-fertilization zebrafish Assay for Circulatory Malformation (AID 2283651). A digest of the protocol:
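Embryos are dechorionated at 4 hpf, plated one per well at 6 hpf, then held under static exposure at 28C until 120 hpf. Malformations are recorded as binary calls; mortality excludes other endpoints.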

The nature of assay [12]: Tanguay_ZF_120hpf_SWIM_legacy: (Legacy) Oregon State University Tanguay Lab 120 Hour Post-fertilization zebrafish Assay for Swim Bladder Malformation (AID 2283654).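 Further: swim bladder malformation in each larva scored yes or no under brightfield.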 Put shortly: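 Scoring is binary for swim bladder defects at 120 hpf, by brightfield inspection of zebrafish larvae. Embryos were exposed singly from 6 hpf after pronase dechorionation, at 28C with 0.64% DMSO; mortality excluded scoring.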

Assay [13] can be described thus: Tanguay_ZF_120hpf_TRUN_legacy: (Legacy) Oregon State University Tanguay Lab 120 Hour Post-fertilization zebrafish Assay for Truncated Body (AID 2283655). A digest of the protocol:
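5D wild-type larvae; pronase dechorionation; static exposure 6→120 hpf, 28C; DMSO 0.64% final; 5uM trimethyltin chloride positive control. Readout: presence/absence of truncated body, analyzed relative to DMSO.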

Assay [14] can be described thus: Tanguay_ZF_120hpf_NC_legacy: (Legacy) Oregon State University Tanguay Lab 120 Hour Post-fertilization zebrafish Assay for Notochord and Tail Malformation (AID 2283656). A digest of the protocol:
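Binary scoring of notochord distortion by brightfield microscopy; embryos dying were not scored. Wild-type Tropical 5D embryos, chorion removed, exposed singly and statically from 6 to 120 hpf, 28C, sealed, 0.64% DMSO.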

The nature of assay [15]: Tanguay_ZF_120hpf_TR_legacy: (Legacy) Oregon State University Tanguay Lab 120 Hour Post-fertilization zebrafish Assay for Touch Response (AID 2283667). A digest of the protocol: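 Binary touch-response endpoint in larvae at 120 hpf after static waterborne exposure from embryo stage (28°C, 0.64% DMSO vehicle, 5 uM trimethyltin chloride as positive control); embryos dead at 24 or 120 hpf excluded; fitted as gain versus DMSO.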

Assay [16] in a line: CCTE_Padilla_ZF_144hpf_TERATOSCORE: (Legacy) CCTE's 144 Hour Post-fertilization zebrafish Assay Teratoscore, Padilla Lab (AID 2283679; active means hit-call score of the fitted dose curve at least 0.9, where 1 is the maximum; inactive means score below 0.9;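 further: zebrafish embryos with chorions exposed by immersion from 6-8 hpf to 5 dpf with daily renewal; teratogenicity score from eye scoring of death hatching and malformations at 144 hpf; higher score means more developmental defects relative to DMSO baseline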). Put shortly:
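Larvae scored by eye at 144 hpf for death, hatching and malformations after a day in clean Hanks'. Before that, daily-renewed exposure at 80 uM (0.4% DMSO, 26C) from roughly 6-8 hpf through 5 dpf, 4 embryos per chemical.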

Assay [17] in a line: CEETOX_H295R_MTT_cell_viability: Viability Assessment in the CeeTox HT-H295R MTT Assay (AID 2283718; active means hit-call score of the fitted dose curve at least 0.9, where 1 is the maximum; inactive means score below 0.9). A digest of the protocol:
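MTT reduction (0.5 mg/ml, 4 h at 37 C; absorbance at 570 and 650 nm) gave viability as background-corrected percent change versus controls. H295R cells had 48 h forskolin (10 uM) prestimulation, then 48 h chemical exposure at 0.1% DMSO.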

The nature of assay [18]: STM_H9_OrnithineISnorm_perc: Stemina devTOX quickPredict H9 human embryonic stem cell (hESC)-based Assay for Ornithine (ORN) Metabolite Biomarker, Normalized (AID 2283712; active means hit-call score of the fitted dose curve at least 0.9, where 1 is the maximum; inactive means score below 0.9;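 further: ornithine released into spent medium during last day measured by mass spectrometry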). Put shortly:
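Ornithine secreted by H9 hESCs after 72h compound treatment (daily media/compound renewal) was quantified in final-day media by UPLC-HRMS. Values are isotope-standard-normalized, expressed relative to 0.1% DMSO, fitted in positive direction.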

A short description of assay [19]: STM_H9_CystineISnorm_perc: Stemina devTOX quickPredict H9 human embryonic stem cell (hESC)-based Assay for Cystine (CYSS) Metabolite Biomarker, Normalized (AID 2283713; active means hit-call score of the fitted dose curve at least 0.9, where 1 is the maximum; inactive means score below 0.9). A digest of the protocol:
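Cells are held undifferentiated and treated for 72h, receiving fresh medium with compound every 24h. Cystine secreted during the final day is quantified by UPLC-HRMS against a labeled spike-in, then expressed relative to the DMSO vehicle median.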

Assay [20] is described as follows: STM_H9_OrnCyssISnorm_ratio: Stemina devTOX quickPredict H9 human embryonic stem cell (hESC)-based Assay for Ornithine (ORN):Cystine (CYSS) Ratio (AID 2283714). A digest of the protocol: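 Ratio of internal-standard-normalized ornithine to cystine, measured by UPLC-HRMS in spent media from the last 24 h. H9 cells kept pluripotent, dosed 72 h with daily media and compound renewal; DMSO 0.1% serves as baseline.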

Take `CC1=CCC(=C(C)C)CC1`: the outcome in [1] was inactive.
For `CCC(C)(C)C1CCC(=O)CC1`, the AC50 in assay [1] is 39.3 µM (active). In [2], the outcome was inactive.
Take `CCCCCCCCCCCCS`: the AC50 in [1] was 7.49 µM (active); in assay [2], 83.5 µM (active).
As to `O=Cc1ccccc1O`, in assay [1], the molecule was classed as inactive.
`C=C(C)C(N)=O`: the molecule was called inactive in assay [3], in assay [4], in [5], in [6], in assay [7] and in assay [8]. For the same molecule, the result in assay [9], in assay [10], in [11], in assay [12], in assay [13] and in assay [14] was inactive. For the same molecule, the call in assay [15] was inactive.
On to `CN1CCc2cccc3c2[C@H]1Cc1ccc(O)c(O)c1-3`, for which the figures for the concentration at half-maximal activity (AC50) in assay [1] and in [2] were 0.522 µM (active) and 14.4 µM (active), respectively.
As to `CCCc1ccc(N)cc1`, the AC50 in [1] is 0.0301 µM (active). In addition, the molecule was classed as inactive in [2].
Consider `C[C@]12CC[C@@H]3c4ccc(O)cc4CC[C@H]3[C@@H]1CC[C@@H]2O`, for which the call in [3], in assay [5], in assay [6], in assay [7], in assay [9] and in assay [10] was inactive. The call in assay [11], in assay [12], in assay [13], in [14], in [2] and in assay [15] was inactive. Besides, the outcome in assay [17] was inactive. Besides, the AC50 in assay [1] was 4.86 µM (active); in assay [16], 12 µM (active).
Take `NC(N)=S`: the AC50 in [1] is 19.1 µM (active) and 12.3 µM (active). The outcome in assay [2] was inactive.
Turning to `O=C(O)C1=NN(c2ccc(S(=O)(=O)O)cc2)C(=O)C1`, in assay [1], the AC50 is 36.4 µM (active).
For `C#C[C@]1(O)CC[C@H]2[C@@H]3CCc4cc(O)ccc4[C@H]3CC[C@@]21C`, the molecule was called inactive in assay [3], in assay [4], in assay [5], in assay [6], in assay [7] and in [8]. The outcome in assay [9], in assay [10], in [11], in assay [12], in assay [13] and in [14] was inactive. In addition, the outcome in [15] and in assay [17] was inactive. The AC50 in [1] was 9.38 µM (active); in [2] it was 37.5 µM (active); in [16], 5.77 µM (active).
In the case of `COC(=O)c1ccc(C(=O)OC)cc1`, the concentration at half-maximal activity (AC50) in assay [3] was 32.7 µM (active); in assay [5] it was 28.9 µM (active); in assay [6], 44.4 µM (active); in assay [12], 12.3 µM (active); in assay [16], 4.57 µM (active). Also, the call in assay [4], in assay [7], in assay [8], in assay [9], in assay [11] and in assay [13] was inactive. Moreover, the molecule was called inactive in assay [14], in assay [18], in assay [19], in assay [20] and in assay [17].
